The record followed here is the supplement of paper PMC13392028.

For the test, the system named is PyIESI-1 RRM domain (Plasmodium yoelii PY17X_0911200 aa 795-956, GST fusion). Nature of the test: RBNS R-value (6-mer enrichment in protein-bound RNA vs input library) (ratio); higher = stronger binding preference; the methods of the paper give 50 / 100 / 500 nM protein instead. Put shortly:
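Purified GST-tagged RNA-recognition-motif regions, from orthologues in three Plasmodium species expressed in E. coli, were bound at room temperature to a random 40-mer in vitro transcribed RNA library and captured on glutathione magnetic agarose beads. Bound RNA and input were reverse transcribed and MiSeq-sequenced, with 6-mers counted from one replicate. Enrichment in bound RNA over input is reported as the R-value, calculated with the Burge lab pipeline.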

Whole data set: some 4,100 sequences, median “RBNS R-value (6-mer enrichment in protein-bound RNA vs input library)” near 0.96, cut for the highest 2% near 2.4. What follows is part of a selection rich in the highest values, with near analogues and random picks from the rest.

In the case of GUGUUC, the “RBNS R-value” is 0.821 (protein concentration: 250 nM), 0.855 (protein concentration: 500 nM) and 0.82 (protein concentration: 1000 nM).

Regarding GUAUGU, the “RBNS R-value” (protein concentration: 250 nM) came out at 0.702, the “RBNS R-value” (protein concentration: 500 nM) is 0.701 and the “RBNS R-value” (protein concentration: 1000 nM) is 0.677.

AUUUGC: the “RBNS R-value” runs as follows: (protein concentration: 250 nM) 1.82; (protein concentration: 500 nM) 1.76; (protein concentration: 1000 nM) 1.77.

AAUGAU: the “RBNS R-value” (protein concentration: 250 nM) amounted to 5.76, the “RBNS R-value” (protein concentration: 500 nM) came to 5.22 and the “RBNS R-value” (protein concentration: 1000 nM) came out at 5.56.

GAUUGG: the “RBNS R-value” came to 2.35 (protein concentration: 250 nM), 2.26 (protein concentration: 500 nM) and 2.17 (protein concentration: 1000 nM).

As for UAUGAU, the “RBNS R-value” was determined as 4.89 (protein concentration: 250 nM), 4.59 (protein concentration: 500 nM) and 4.9 (protein concentration: 1000 nM).

Take UAUGCG: the “RBNS R-value” is 0.859 (protein concentration: 250 nM), 0.856 (protein concentration: 500 nM) and 0.873 (protein concentration: 1000 nM).

In the case of UAUGUG, the “RBNS R-value” by setting is: (protein concentration: 250 nM) 0.924; (protein concentration: 500 nM) 0.971; (protein concentration: 1000 nM) 0.978.

For CAGUUC, the “RBNS R-value” runs as follows: (protein concentration: 250 nM) 0.829; (protein concentration: 500 nM) 0.84; (protein concentration: 1000 nM) 0.843.

On to GAUGGG, for which the “RBNS R-value” (protein concentration: 250 nM) amounted to 2.54, the “RBNS R-value” (protein concentration: 500 nM) is 2.43 and the “RBNS R-value” (protein concentration: 1000 nM) was determined as 2.36.

As to CGAUUA, the “RBNS R-value” (protein concentration: 250 nM) worked out at 1.73, the “RBNS R-value” (protein concentration: 500 nM) amounted to 1.79 and the “RBNS R-value” (protein concentration: 1000 nM) turned out to be 1.94.

As for CAUUCC, the “RBNS R-value” stood at 0.948 (protein concentration: 250 nM), 0.975 (protein concentration: 500 nM) and 0.997 (protein concentration: 1000 nM).

Regarding AUGGGA, the “RBNS R-value” is 1.34 (protein concentration: 250 nM), 1.34 (protein concentration: 500 nM) and 1.29 (protein concentration: 1000 nM).

For AAUGUA, the “RBNS R-value” was determined as 0.646 (protein concentration: 250 nM), 0.662 (protein concentration: 500 nM) and 0.639 (protein concentration: 1000 nM).

On to GUAAAA, for which the “RBNS R-value” (protein concentration: 250 nM) worked out at 0.762, the “RBNS R-value” (protein concentration: 500 nM) worked out at 0.753 and the “RBNS R-value” (protein concentration: 1000 nM) was determined as 0.701.

Take CUGAUG: the “RBNS R-value” is, setting by setting: (protein concentration: 250 nM) 6.48; (protein concentration: 500 nM) 5.8; (protein concentration: 1000 nM) 5.87.

For the sequence AUAGUC, the “RBNS R-value” runs as follows: (protein concentration: 250 nM) 0.632; (protein concentration: 500 nM) 0.65; (protein concentration: 1000 nM) 0.627.

As for UCUGUU, the “RBNS R-value” is, setting by setting: (protein concentration: 250 nM) 0.847; (protein concentration: 500 nM) 0.911; (protein concentration: 1000 nM) 0.878.

GGUGAA: the “RBNS R-value” worked out at 1 (protein concentration: 250 nM), 1.02 (protein concentration: 500 nM) and 0.954 (protein concentration: 1000 nM).

As to CUUAGA, the “RBNS R-value” was 0.933 (protein concentration: 250 nM), 0.948 (protein concentration: 500 nM) and 0.93 (protein concentration: 1000 nM).

Take AGCUCC: the “RBNS R-value” is, setting by setting: (protein concentration: 250 nM) 0.982; (protein concentration: 500 nM) 0.991; (protein concentration: 1000 nM) 1.

In the case of AAUGGG, the “RBNS R-value” reads like this: (protein concentration: 250 nM) 1.06; (protein concentration: 500 nM) 1.06; (protein concentration: 1000 nM) 1.03.

As to UAUCAG, the “RBNS R-value” was determined as 0.589 (protein concentration: 250 nM), 0.619 (protein concentration: 500 nM) and 0.59 (protein concentration: 1000 nM).

Regarding GAAUCA, the “RBNS R-value” (protein concentration: 250 nM) was determined as 0.819, the “RBNS R-value” (protein concentration: 500 nM) turned out to be 0.828 and the “RBNS R-value” (protein concentration: 1000 nM) was 0.81.

Turning to CUGAUU, the “RBNS R-value” runs as follows: (protein concentration: 250 nM) 6.33; (protein concentration: 500 nM) 5.69; (protein concentration: 1000 nM) 5.82.

For CUGAAU, the “RBNS R-value” reads like this: (protein concentration: 250 nM) 1.09; (protein concentration: 500 nM) 1.11; (protein concentration: 1000 nM) 1.07.

Regarding AAUGCG, the “RBNS R-value” reads like this: (protein concentration: 250 nM) 0.941; (protein concentration: 500 nM) 0.968; (protein concentration: 1000 nM) 0.97.

Consider AAUUGU, for which the “RBNS R-value” is, setting by setting: (protein concentration: 250 nM) 0.811; (protein concentration: 500 nM) 0.836; (protein concentration: 1000 nM) 0.821.

Regarding GAUAGU, the “RBNS R-value” by setting is: (protein concentration: 250 nM) 1.39; (protein concentration: 500 nM) 1.41; (protein concentration: 1000 nM) 1.45.

As for UUAUGA, the “RBNS R-value” (protein concentration: 250 nM) was found to be 1.76, the “RBNS R-value” (protein concentration: 500 nM) worked out at 1.72 and the “RBNS R-value” (protein concentration: 1000 nM) was 1.81.

On to AGAUAG, for which the “RBNS R-value” is, setting by setting: (protein concentration: 250 nM) 1.08; (protein concentration: 500 nM) 1.1; (protein concentration: 1000 nM) 1.11.

For the sequence CAAGGA, the “RBNS R-value” by setting is: (protein concentration: 250 nM) 1; (protein concentration: 500 nM) 0.973; (protein concentration: 1000 nM) 0.963.

In the case of UUUACC, the “RBNS R-value” runs as follows: (protein concentration: 250 nM) 0.764; (protein concentration: 500 nM) 0.778; (protein concentration: 1000 nM) 0.794.
